Laboratory results reported in PubChem BioAssay (Tox21).
Results filed as inconclusive are left out. Calls of active or inactive are those of the source. Unless noted, calls follow the shape of the dose curve; as a rule, active = well fitted curve in the direction sought with a large enough effect in the repeat runs; inconclusive = weak or mixed curves; inactive = no such curve, though single readings can be large; an effect the other way counts as inactive or inconclusive.

How the values were obtained:
[1] = qHTS assay to identify aromatase inhibitors - cell viability counter screen (AID 743084);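 also: cells stimulated with testosterone during compound exposure; nearly all actives have a fitted effect of over 55% in size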
[2] = target: Aryl hydrocarbon receptor (Homo sapiens) (UniProt P35869); test: qHTS assay to identify small molecule that activate the aryl hydrocarbon receptor (AhR) signaling pathway (AID 743085);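 also: HG2L7.5c1 human HepG2 liver cells with stably integrated DRE-driven firefly reporter; series mostly up to about 70 µM; nearly all actives have a fitted effect of over 15% in size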
Chain of Aryl hydrocarbon receptor (Homo sapiens) (P35869 whole entry, looked up): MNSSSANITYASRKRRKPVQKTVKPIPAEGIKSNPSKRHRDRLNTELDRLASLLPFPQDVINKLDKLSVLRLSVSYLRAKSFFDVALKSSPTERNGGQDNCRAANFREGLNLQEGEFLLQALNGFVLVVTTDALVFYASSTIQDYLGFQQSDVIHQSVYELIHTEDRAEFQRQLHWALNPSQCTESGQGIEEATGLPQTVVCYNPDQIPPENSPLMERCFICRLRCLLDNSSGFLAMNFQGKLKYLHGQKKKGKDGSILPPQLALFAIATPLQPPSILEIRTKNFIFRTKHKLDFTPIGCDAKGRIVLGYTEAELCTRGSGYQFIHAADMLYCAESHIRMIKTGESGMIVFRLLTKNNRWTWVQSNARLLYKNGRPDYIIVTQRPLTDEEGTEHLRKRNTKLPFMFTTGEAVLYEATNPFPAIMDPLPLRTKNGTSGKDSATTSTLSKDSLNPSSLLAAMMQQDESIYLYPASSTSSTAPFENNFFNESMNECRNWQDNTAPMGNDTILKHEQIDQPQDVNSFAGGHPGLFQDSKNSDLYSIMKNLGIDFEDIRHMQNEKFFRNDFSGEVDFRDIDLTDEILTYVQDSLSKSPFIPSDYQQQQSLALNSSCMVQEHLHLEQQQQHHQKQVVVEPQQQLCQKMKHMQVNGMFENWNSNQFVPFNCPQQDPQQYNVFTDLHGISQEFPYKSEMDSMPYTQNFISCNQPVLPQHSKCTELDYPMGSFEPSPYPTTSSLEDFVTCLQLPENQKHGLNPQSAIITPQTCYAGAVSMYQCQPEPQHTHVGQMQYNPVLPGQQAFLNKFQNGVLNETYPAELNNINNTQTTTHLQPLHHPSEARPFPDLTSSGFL
Outline: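 HepG2 cells (HG2L7.5c1) stably carrying a firefly luciferase reporter driven by 20 dioxin responsive elements were exposed to compound for 24 h at 37C after a 5 h settling period; luminescence rise (ONE-Glo) indicated activation.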

[3] = qHTS assay to identify small molecule that activate the aryl hydrocarbon receptor (AhR) signaling pathway - cell viability counter screen (AID 743086);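 also: HepG2 liver cells carrying the AhR DRE luciferase reporter; series mostly up to about 70 µM; nearly all actives have a fitted effect of over 45% in size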
Outline: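 HepG2-AhR-luc (HG2L7.5c1) cells, 4000/well, were preincubated 5 h at 37C, exposed to compound in qHTS format for 24 hr at 37C, then given CellTiter-Fluor for 30 min; viability was read as fluorescence in the reporter wells.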

[4] = target: Peroxisome proliferator-activated receptor gamma (Homo sapiens) (UniProt P37231); test: qHTS assay to identify small molecule antagonists of the peroxisome proliferator-activated receptor gamma (PPARg) signaling pathway (AID 743191; calls by dose curve; also: series mostly up to about 63 µM; nearly all actives have a fitted effect of over 30% in size)
Chain of Peroxisome proliferator-activated receptor gamma (Homo sapiens) (P37231 whole entry, looked up): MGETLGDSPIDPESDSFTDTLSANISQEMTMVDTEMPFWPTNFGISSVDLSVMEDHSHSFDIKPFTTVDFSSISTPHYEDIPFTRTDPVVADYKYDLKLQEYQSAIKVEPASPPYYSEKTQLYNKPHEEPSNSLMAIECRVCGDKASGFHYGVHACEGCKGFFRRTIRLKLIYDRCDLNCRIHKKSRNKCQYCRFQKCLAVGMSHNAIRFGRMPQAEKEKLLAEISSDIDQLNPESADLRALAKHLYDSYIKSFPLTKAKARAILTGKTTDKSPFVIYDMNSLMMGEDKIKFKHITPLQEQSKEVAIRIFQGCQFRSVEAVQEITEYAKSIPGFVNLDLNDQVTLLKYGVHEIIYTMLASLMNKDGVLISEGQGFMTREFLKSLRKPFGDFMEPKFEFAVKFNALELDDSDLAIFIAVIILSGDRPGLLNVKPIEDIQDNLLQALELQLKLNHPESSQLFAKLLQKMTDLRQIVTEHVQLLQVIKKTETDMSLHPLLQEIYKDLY
Outline: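 GeneBLAzer PPARg UAS-bla HEK293H cells carrying a UAS-driven beta-lactamase reporter were plated at 3000 cells/well, preincubated 5 h at 37C, then given compound for 17 h at 37C; LiveBLAzer B/G FRET substrate was read after 1 h at room temperature.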

[5] = qHTS assay to identify small molecule antagonists of the peroxisome proliferator-activated receptor gamma (PPARg) signaling pathway - cell viability counter screen (AID 743194); settings: Potency: co-treated with 50 nM rosiglitazone; also: nearly all actives have a fitted effect of over 55% in size
Outline: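 PPARg-UAS-bla HEK293H cells were plated, rested 5 h at 37 C, then treated with compounds plus rosiglitazone (50 nM final) for 17 h at 37 C; viability was then read by CellTiter-Glo luminescence after 30 min at room temperature.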

[6] = qHTS assay for small molecule agonists of the antioxidant response element (ARE) signaling pathway (AID 743202; active = well fitted activation curve with a large enough effect in the signal ratio in the repeat runs, not every such curve was filed as active; the % refers to the signal ratio)
Outline: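 Read-out: LiveBLAzer B/G FRET substrate fluorescence after 2 h at room temperature, following 16 h compound treatment at 37 C of HepG2 cells carrying an ARE-driven beta-lactamase reporter.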

[7] = qHTS assay for small molecule agonists of the antioxidant response element (ARE) signaling pathway - cell viability counter screen (AID 743203; calls by dose curve; also: nearly all actives have a fitted effect of over 55% in size)
Outline: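 HepG2 cells carrying ARE-driven beta-lactamase; 2,000 cells/well; 5 hrs plating; compound pinned from DMSO; 16 hrs 37C/5% CO2; CellTiter-Glo added; 30 min RT; luminescence.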

[8] = qHTS assay for small molecule activators of the heat shock response signaling pathway - cell viability counter screen (AID 743209); also: nearly all actives have a fitted effect of over 50% in size
Outline: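 Luminescence from CellTiter-Glo, added after the beta-lactamase FRET read, gave the viability signal. Cells were HSE-bla HeLa treated with DMSO-dissolved compounds for 5 h at 37 C following overnight plating.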

[9] = qHTS assay to identify small molecule agonists of the peroxisome proliferator-activated receptor delta (PPARd) signaling pathway - cell viability counter screen (AID 743211); also: nearly all actives have a fitted effect of over 55% in size
Outline: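 PPARd-bla HEK293H cells (UAS-beta-lactamase reporter) were treated with compounds for 17 h at 37 C. Viability was then read in the same wells by CellTiter-Glo luminescence after 30 min at room temperature.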

[10] = target: Peroxisome proliferator-activated receptor delta (Homo sapiens) (UniProt Q03181); test: qHTS assay to identify small molecule agonists of the peroxisome proliferator-activated receptor delta (PPARd) signaling pathway (AID 743212; calls by dose curve)
Chain of Peroxisome proliferator-activated receptor delta (Homo sapiens) (Q03181 whole entry, looked up): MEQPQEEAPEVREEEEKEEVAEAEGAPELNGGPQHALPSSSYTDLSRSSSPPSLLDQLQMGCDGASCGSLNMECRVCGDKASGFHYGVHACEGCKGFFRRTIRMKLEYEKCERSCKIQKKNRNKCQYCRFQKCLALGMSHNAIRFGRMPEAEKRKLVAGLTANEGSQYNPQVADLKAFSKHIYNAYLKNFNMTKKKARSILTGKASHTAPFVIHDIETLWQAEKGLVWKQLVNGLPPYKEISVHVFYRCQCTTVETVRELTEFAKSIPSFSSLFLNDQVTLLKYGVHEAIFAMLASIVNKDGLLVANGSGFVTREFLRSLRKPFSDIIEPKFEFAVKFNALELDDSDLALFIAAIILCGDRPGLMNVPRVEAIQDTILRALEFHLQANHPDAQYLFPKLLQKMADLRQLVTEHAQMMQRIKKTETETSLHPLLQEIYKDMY
Outline: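 GeneBLAzer PPARd UAS-bla HEK293H cells (beta-lactamase reporter under UAS control), plated and rested 5 h at 37 C, then exposed to compounds in DMSO at 37 C; LiveBLAzer B/G FRET substrate added, 2 h room temperature, fluorescence read.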

[11] = qHTS assay to identify small molecule antagonists of the peroxisome proliferator-activated receptor delta (PPARd) signaling pathway - cell viability counter screen (AID 743213); also: nearly all actives have a fitted effect of over 50% in size
Outline: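 Same-well viability: cells pre-incubated 5 h, dosed with compound plus 300 nM L165041, kept 17 h at 37 C, FRET substrate 2 h RT, then CellTiter-Glo 30 min RT and luminescence.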

[12] = target: Bile acid receptor (Homo sapiens) (UniProt Q96RI1); test: qHTS assay to identify small molecule antagonists of the farnesoid-X-receptor (FXR) signaling pathway (AID 743217; active = well fitted inhibition curve with a large enough effect in the signal ratio in the repeat runs, not every such curve was filed as active; the % refers to the signal ratio)
Chain of Bile acid receptor (Homo sapiens) (Q96RI1 whole entry, looked up): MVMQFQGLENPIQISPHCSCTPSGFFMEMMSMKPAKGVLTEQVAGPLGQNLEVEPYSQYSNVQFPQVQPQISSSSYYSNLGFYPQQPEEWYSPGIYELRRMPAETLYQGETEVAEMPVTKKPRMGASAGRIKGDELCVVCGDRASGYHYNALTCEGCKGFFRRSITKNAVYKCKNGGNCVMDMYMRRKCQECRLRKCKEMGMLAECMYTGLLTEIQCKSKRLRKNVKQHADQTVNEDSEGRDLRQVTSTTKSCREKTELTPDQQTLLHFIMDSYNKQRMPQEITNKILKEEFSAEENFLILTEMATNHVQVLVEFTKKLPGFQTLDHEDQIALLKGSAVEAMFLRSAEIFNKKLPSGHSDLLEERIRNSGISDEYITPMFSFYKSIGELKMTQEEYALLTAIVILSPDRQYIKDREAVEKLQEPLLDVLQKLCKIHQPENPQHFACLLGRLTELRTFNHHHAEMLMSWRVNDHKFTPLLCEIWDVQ
Outline: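 HEK 293T FXR-UAS-bla, 5000 cells/well; compound + CDCA 50 uM final; 16 h, 37 °C; B/G FRET substrate 2 h RT; fluorescence.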

[13] = qHTS assay to identify small molecule agonists of the farnesoid-X-receptor (FXR) signaling pathway - cell viability counter screen (AID 743218); also: nearly all actives have a fitted effect of over 45% in size
Outline: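 HEK 293T FXR-bla cells; 5 h pre-incubation, 16 h compound exposure at 37 C; LiveBLAzer substrate 2 h RT, then CellTiter-Glo 30 min RT, luminescence.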

[14] = target: Bile acid receptor (Homo sapiens) (UniProt Q96RI1); test: qHTS assay to identify small molecule agonists of the farnesoid-X-receptor (FXR) signaling pathway (AID 743220; active = well fitted activation curve with a large enough effect in the signal ratio in the repeat runs, not every such curve was filed as active; the % refers to the signal ratio)
Outline: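 Beta-lactamase reporter under UAS control in GeneBLAzer FXR HEK 293T cells (5000/well) measured with LiveBLAzer FRET substrate after 2 h at room temperature. Compound exposure lasted 16 h at 37C.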

[15] = qHTS assay to identify small molecule antagonists of the farnesoid-X-receptor (FXR) signaling pathway - cell viability counter screen (AID 743221; active = well fitted cell-killing curve with a large enough effect in the repeat runs, not every such curve was filed as active; also: nearly all actives have a fitted effect of over 50% in size)
Outline: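 FXR-UAS-bla HEK 293T cells were treated with test compounds plus chenodeoxycholic acid (50 uM final) for 16 h at 37 C. Cell viability in the same wells was then read as CellTiter-Glo luminescence after 30 min at room temperature.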

[16] = target: Vitamin D3 receptor (Homo sapiens) (UniProt P11473); test: qHTS assay to identify small molecule agonists of the vitamin D receptor (VDR) signaling pathway (AID 743222; calls by dose curve)
Chain of Vitamin D3 receptor (Homo sapiens) (P11473 whole entry, looked up): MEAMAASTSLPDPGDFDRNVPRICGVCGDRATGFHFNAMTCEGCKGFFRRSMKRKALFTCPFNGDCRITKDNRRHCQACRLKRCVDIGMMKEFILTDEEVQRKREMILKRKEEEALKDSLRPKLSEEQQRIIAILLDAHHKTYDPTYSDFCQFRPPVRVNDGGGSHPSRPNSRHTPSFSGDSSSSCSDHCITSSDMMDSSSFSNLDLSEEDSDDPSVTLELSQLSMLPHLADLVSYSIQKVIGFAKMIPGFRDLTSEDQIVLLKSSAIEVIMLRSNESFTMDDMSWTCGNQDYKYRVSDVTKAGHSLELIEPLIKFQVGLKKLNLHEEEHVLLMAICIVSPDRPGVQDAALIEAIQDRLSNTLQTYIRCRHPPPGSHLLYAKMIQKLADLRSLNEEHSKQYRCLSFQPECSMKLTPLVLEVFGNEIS
Outline: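 VDR-bla cells, 2,000/well; 4 h preincubation 37C; cpd (DMSO) 16 h; LiveBLAzer B/G substrate 2 h RT; fluorescence intensity read.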

[17] = target: Vitamin D3 receptor (Homo sapiens) (UniProt P11473); test: qHTS assay to identify small molecule antagonists of the vitamin D receptor (VDR) signaling pathway (AID 743223; active = well fitted inhibition curve with a large enough effect in the signal ratio in the repeat runs, not every such curve was filed as active; the % refers to the signal ratio)
Outline: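 VDR-bla cells were plated, incubated 4 h at 37C, then given compound and 1alpha,25-dihydroxyvitamin D3 (3 nM final). After 16 h at 37C, LiveBLAzer B/G FRET substrate was added for 2 h at room temperature and fluorescence read.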

[18] = qHTS assay for small molecule activators of the heat shock response signaling pathway (AID 743210; active = well fitted activation curve with a large enough effect in the signal ratio in the repeat runs, with a control signal flat, not every such curve was filed as active; the % refers to the signal ratio; also: series mostly up to about 63 µM)
Outline: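 HSE-bla HeLa cells (beta-lactamase reporter under heat shock response elements) were exposed to compounds for 5 h at 37 C, then loaded with LiveBLAzer B/G FRET substrate for 2.5 h at room temperature before fluorescence reading.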

[19] = target: Peroxisome proliferator-activated receptor delta (Homo sapiens) (UniProt Q03181); test: qHTS assay to identify small molecule antagonists of the peroxisome proliferator-activated receptor delta (PPARd) signaling pathway (AID 743215; active = well fitted inhibition curve with a large enough effect in the signal ratio in the repeat runs, not every such curve was filed as active; the % refers to the signal ratio;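 also: cells stimulated with agonist L165041 at 300 nM final during compound exposure; series mostly up to about 62 µM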)
Outline: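 Read-out is beta-lactamase FRET fluorescence, measured 2 h after substrate addition at room temperature. Beforehand, UAS-bla HEK293H cells carrying the PPARd reporter were exposed to compounds with L165041 at 300 nM final for 17 h at 37 C.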

Measured: Potency

ClC(Cl)(Cl)Cl
inactive: [1] | [2] | [3] | [4] | [5] | [6] | [7] | [8] | [9] | [10] | [11] | [12] | [13] | [14] | [15] | [16] | [17]

CC(C)NCC(O)c1ccc([N+](=O)[O-])cc1 (configuration not stated)
inactive: [1] | [2] | [3] | [4] | [5] | [6] | [7] | [8] | [18] | [10] | [11] | [19] | [12] | [13] | [14] | [15] | [16] | [17]

CCC(=O)OC1(c2ccccc2)CCN(C)CC1
inactive: [1] | [2] | [3] | [5] | [6] | [7] | [8] | [18] | [9] | [10] | [11] | [19] | [12] | [13] | [14] | [15] | [16] | [17]

CCN(CC)CCOC(=O)C(O)(c1ccccc1)c1ccccc1
inactive: [1] | [2] | [3] | [4] | [5] | [7] | [8] | [18] | [9] | [10] | [11] | [19] | [12] | [13] | [14] | [15]

CN1C(=O)COc2c(C(=O)NC3CN4CCC3CC4)cc(Cl)cc21 (configuration not stated)
inactive: [1] | [2] | [3] | [4] | [5] | [7] | [8] | [18] | [9] | [10] | [11] | [19] | [13] | [15] | [16] | [17]

CCCC(C)C1(CC)C(=O)N=C(S)NC1=O (configuration not stated)
inactive: [1] | [2] | [3] | [5] | [6] | [7] | [8] | [18] | [9] | [11] | [13] | [15] | [16] | [17]

CC(C)C(C)(N)C#N (configuration not stated)
inactive: [1] | [2] | [3] | [5] | [6] | [7] | [8] | [18] | [9] | [10] | [11] | [12] | [13] | [14] | [16]

C#CCOC(=O)/C=C(C)/C=C/CC(C)CCCC(C)C (configuration not stated)
inactive: [1] | [2] | [3] | [4] | [5] | [6] | [7] | [8] | [18] | [9] | [10] | [19] | [12] | [13] | [14] | [15] | [16] | [17]
